Screens from PubChem BioAssay.
An excerpt weighted towards active compounds, which were near 2.2% of everything screened.
IL2 activator – IL-2 activation; activation, % (series mostly up to about 46 µM); 360,000 compounds, 0.065% hits; IL-2 activation reporter assay, cell-based qHTS; stimulated with anti-CD3/CD4/CD28 beads; in transgenic mouse T cells; AID 652025; in the data active means activation above about 50%; inconclusive means mostly about 30% to 49%
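Screening format: compound pinned onto unstimulated transgenic mouse T cells, 60 min incubation, then anti-CD3/anti-CD4/anti-CD28 bead stimulation for 18 hours at 37 degrees C, followed by EGFP and DsRed detection.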
Giardia killer – Giardia lamblia killing; Giardia lamblia trophozoite viability; activity change, % at 7.66 µM, hits read low; 340,000 compounds, 0.15% hits; in the data active means activity change below about -80%; inconclusive means between about -30% and that limit;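 further: parasites exposed to compound for two days anaerobically before the ATP read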
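Trophozoites 100 cells/well + cpd; 48 hrs, 37 deg C, anaerobic. ATPLite 1-Step added, 15-30 min RT, luminescence read (ATP-based viability).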
TrxR1 inh – inhibitors of rat thioredoxin reductase 1; O89049; recombinant rTrxR1, NADPH fluorescence consumption, selenite substrate; Potency, µM (series often up to 114 µM), hits mostly inhibitors; 390,000 compounds, 1% hits; further: nearly all actives have a fitted effect of over 65% in size
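Rat TrxR1 (90 nM in the dispensed reagent) was pre-reduced with 400 uM NADPH for 5 min at room temperature, then incubated with compound for 15 min. After 400 uM selenite was added, NADPH fluorescence (Ex 340/Em 450 nm) was followed for 8 min.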
mIDH1 inhibitor – human IDH1 R132H inhibition; O75874; IDH1-R132H enzyme, NADPH consumption, diaphorase/resazurin fluorescence; Potency, µM (top dose mostly 76.6 µM), usual class: inhibitors; 390,000 compounds, 0.093% hits; further: nearly all actives have a fitted effect of over 65% in size
Target sequence (O75874 whole entry R132H, stated change not applied): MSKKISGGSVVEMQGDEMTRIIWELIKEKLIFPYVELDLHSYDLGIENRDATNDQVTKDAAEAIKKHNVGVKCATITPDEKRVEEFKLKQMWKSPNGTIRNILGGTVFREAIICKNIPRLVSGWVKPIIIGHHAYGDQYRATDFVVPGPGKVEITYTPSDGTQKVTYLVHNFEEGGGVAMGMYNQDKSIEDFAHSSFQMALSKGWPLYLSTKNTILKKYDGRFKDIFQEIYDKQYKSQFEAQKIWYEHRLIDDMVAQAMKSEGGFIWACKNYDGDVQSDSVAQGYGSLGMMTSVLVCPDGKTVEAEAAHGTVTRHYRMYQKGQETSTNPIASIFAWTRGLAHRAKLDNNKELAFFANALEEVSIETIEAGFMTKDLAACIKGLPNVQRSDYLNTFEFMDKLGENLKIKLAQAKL
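IDH1-R132H (0.5 ug/mL) preincubated 30 min with compound, then NADPH (0.016 mM) and alpha-KG (2 mM) added; 80 min at RT, pH 7.5. Remaining NADPH coupled via diaphorase/resazurin to fluorescence (540/590 nm); concentration-response curves normalized to no-enzyme control.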
TrxR1 substrate – is turned over as a substrate by rat TrxR1. 390,000 compounds, 0.01% hits. purified TrxR1 substrate turnover, NADPH consumption readout. O89049. Potency, µM (doses to about 114 µM); further: nearly all actives have a fitted effect of over 50% in size
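Rat TrxR1, dispensed at 90 nM, was prereduced with 400 uM NADPH (final) for 5 min at ~22 deg C, then incubated with compound 15 min before 400 uM selenite. A first-read NADPH fluorescence drop versus no-compound background flagged substrates.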
BRCA1 expr up – activators of BRCA1 expression. MCF7-BRCA1-FFLuc reporter, luminescence, 48 h; response scale: scaled: vehicle 0%, 10 µM genistein 100%. Potency, µM (highest dose often 46.1 µM), actives largely listed as activators. 380,000 compounds, 1.1% hits. AID 624202; further: nearly all actives have a fitted effect of over 80% in size
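Activators of BRCA1 expression were detected as increased firefly luciferase luminescence in engineered MCF7 cells after 48 h compound incubation. Signals were scaled to genistein 10 microM as full activation.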
IDH1 autofl – counter-screen for mutant IDH1 inhibitors: fluorescence interference. shares compounds with mIDH1 inhibitor. Resorufin detection reagent fluorescence interference, cell-free. inhibition of signal, % at 51.2 µM. 750 tested, under 10 active
WT IDH1 inh – wild-type IDH1 (human) inhibition counterscreen. shares compounds with mIDH1 inhibitor. WT IDH1 enzyme, NADPH diaphorase/resazurin fluorescence. Potency, µM (titrated, usually from 115 µM), actives largely listed as inhibitors. 750 compounds, 9% hits. AID 623995; further: nearly all actives have a fitted effect of over 55% in size
Target sequence (O75874 whole entry, looked up): as the sequence (O75874 whole entry R132H, stated change not applied) above, with H132R counted along it
mIDH1 confirm – inhibits human mutant IDH1 enzyme in cherrypick confirmation | shares compounds with mIDH1 inhibitor | IDH1 R132H enzyme, NADPH diaphorase/resazurin fluorescence | Potency, µM (top dose mostly 76.6 µM), usual class: inhibitors | 750 compounds, 83% hits; further: nearly all actives have a fitted effect of over 50% in size
Of the large screens only hits and unclear results are named; the others gave an inactive call (follow-up assays come after a bar, where shown). Unless noted, the call rests on the fitted dose curve; in most records, active means well fitted curve in the direction sought with a large enough effect; inconclusive means small, poorly fitted or top-dose-only effect, or another doubt; inactive means no such curve, though single readings can be large; an effect the other way counts as inactive or inconclusive.

CCOc1cc(C=C2C(=O)c3ccccc3C2=O)ccc1OCC(=O)Nc1ccc(C)cc1	mIDH1 inhibitor inconclusive | IDH1 autofl inactive | WT IDH1 inh inactive | mIDH1 confirm 15.8µM
COc1ccc(C2C(C#N)=C(SCC(=O)Nc3ccc(C)cc3)NC3=C2C(=O)CC(C)(C)C3)cc1 (configuration not stated)	mIDH1 inhibitor 13.1µM | IDH1 autofl inactive | WT IDH1 inh inactive | mIDH1 confirm 7.08µM
COc1cc2cc(CCOC(=O)c3ccc(C(F)(F)F)cc3)oc(=O)c2cc1OC	none
CCC(C)NC(=O)CCSc1nc(-c2ccc(OC)cc2)cc(C(F)(F)F)n1 (configuration not stated)	none (no result: IL2 activator, Giardia killer)
COc1ccccc1N(C(=O)c1snc(C(N)=O)c1N)C(C(=O)NC1CCCCC1)c1cccc(OC)c1OC (configuration not stated)	mIDH1 inhibitor inconclusive | IDH1 autofl inactive | WT IDH1 inh inactive | mIDH1 confirm inconclusive
COc1cc2sc(-c3ccc(S(C)(=O)=O)cc3)c(C(=O)NCc3ccc(C)o3)c2cc1OC	TrxR1 inh inconclusive
CC(C)CNC(=O)C1Nc2ccc(OC(F)(F)F)cc2C2C=CCC12 (configuration not stated)	TrxR1 inh inconclusive
COc1cc2ncc(C(=O)c3ccc(C)cc3)c(N3CCCCC3)c2cc1OC	mIDH1 inhibitor inconclusive (no result: IL2 activator, Giardia killer) | IDH1 autofl inactive | WT IDH1 inh inactive | mIDH1 confirm 14µM
Cc1cc(-n2c(C)nc3ccccc3c2=O)ccc1NC(=O)c1cccc([N+](=O)[O-])c1	none (no result: IL2 activator, Giardia killer)
CCOC(=O)c1cc(OC(=O)c2ccccc2)n(-c2ccccc2)n1	none
COc1cccc(NC(=O)CN(C)CC(=O)NCc2ccc(F)cc2)c1	none
C=C(Br)COC(c1ccco1)[C@H](Cc1ccccc1)NC(=O)OC(C)(C)C (some centres not stated)	TrxR1 inh inconclusive (no result: IL2 activator, Giardia killer, mIDH1 inhibitor, BRCA1 expr up)
Cc1csc(NC(=O)CCCC(=O)O)c1-c1nc2ccccc2s1	mIDH1 inhibitor inconclusive | IDH1 autofl inactive | WT IDH1 inh inactive | mIDH1 confirm 25.1µM
Cc1ccc(-c2cn3c(n2)sc2cc(C(=O)NCCC4=CCCCC4)ccc23)c(C)c1	none (no result: IL2 activator, Giardia killer, BRCA1 expr up)
Cc1c(CCC(C)C)c(-n2ccnc2C)n2c(nc3ccccc32)c1C#N	mIDH1 inhibitor inconclusive | IDH1 autofl inactive | WT IDH1 inh inactive | mIDH1 confirm inconclusive
CCc1ccc(CNC(=O)c2cnc3sc(N4CCOCC4)nn3c2=O)cc1	none (no result: IL2 activator, Giardia killer, BRCA1 expr up)
Cc1ccc(CN2C(=O)C(=O)c3cc(Br)cc(C)c32)cc1	mIDH1 inhibitor inconclusive (no result: IL2 activator, Giardia killer, BRCA1 expr up)
CCCCC(C(=O)NC1CCCC1)N(C(=O)c1snc(C(N)=O)c1N)c1ccc(C)cc1 (configuration not stated)	mIDH1 inhibitor inconclusive | IDH1 autofl inactive | WT IDH1 inh inactive | mIDH1 confirm inconclusive
CCn1nccc1C(=O)Nc1cc(Cl)ccc1Cl	none
CC(C)C(=O)Nc1cccc(-c2csc(-c3ccccc3)n2)c1	none
Cc1ccc(S(=O)(=O)c2nc(C)oc2N2CCOCC2)cc1	TrxR1 inh inconclusive
Cc1ccc(OCC(=O)Nc2c(C(=O)c3ccc(Cl)cc3)oc3ccccc23)cc1C	none (no result: IL2 activator, Giardia killer, BRCA1 expr up)
N#CC1=C(N)C(C#N)(C#N)C(c2cccnc2)C2COCC=C12 (configuration not stated)	mIDH1 inhibitor inconclusive | IDH1 autofl inactive | WT IDH1 inh inactive | mIDH1 confirm 40µM
CC(=O)N1CCN(c2ccccc2NC(=O)c2ccc(-c3cccc([N+](=O)[O-])c3)o2)CC1	mIDH1 inhibitor inconclusive | IDH1 autofl inactive | WT IDH1 inh inactive | mIDH1 confirm inconclusive
COc1cc(SC#N)ccc1N=Cc1c(C)[nH]n(-c2ccc(C)cc2C)c1=O	mIDH1 inhibitor 41µM | IDH1 autofl inactive | WT IDH1 inh inactive | mIDH1 confirm 16µM
Cc1nc([N+](=O)[O-])c(Br)n1CC(=O)c1ccc2ccccc2c1	TrxR1 inh 11.2µM, mIDH1 inhibitor inconclusive | IDH1 autofl inactive | WT IDH1 inh inconclusive | mIDH1 confirm 28.2µM
CC(C)(C)n1nnnc1C(c1cccs1)N(Cc1cccnc1)Cc1ccccc1Cl (configuration not stated)	mIDH1 inhibitor inconclusive | IDH1 autofl inactive | WT IDH1 inh inactive | mIDH1 confirm 20µM
CC(=O)c1ccc(NC(=O)c2sc3nc(N4CCOCC4)c4c(c3c2N)CCCC4)cc1	mIDH1 inhibitor inconclusive | IDH1 autofl inactive | WT IDH1 inh inactive | mIDH1 confirm 6.31µM
COc1ccc(N(C(=O)C2COc3ccccc3O2)C(C(=O)NC2CCCCC2)c2ccccc2)cc1OC (configuration not stated)	mIDH1 inhibitor 5.2µM | IDH1 autofl inactive | WT IDH1 inh inactive | mIDH1 confirm 2.8µM
Cc1ccc2c(c1)/C(=N/N1C(=O)c3ccccc3C1=O)C(=O)N2	mIDH1 inhibitor 46.5µM | IDH1 autofl inactive | WT IDH1 inh inactive | mIDH1 confirm 7.94µM
CCCCOC(=O)CSC1=C(C#N)C(c2ccccc2OC)C(C#N)C(=O)N1 (configuration not stated)	mIDH1 inhibitor inconclusive | IDH1 autofl inactive | WT IDH1 inh inactive | mIDH1 confirm 45µM
CC(=O)c1cccc(N(C(=O)CS(=O)CC(=O)Nc2ccc(F)cc2)C(C(=O)NC2CCCCC2)c2ccc(C)o2)c1 (configuration not stated)	TrxR1 inh inconclusive, mIDH1 inhibitor inconclusive | IDH1 autofl inactive | WT IDH1 inh inactive | mIDH1 confirm 15.8µM
CCC(=O)Nc1ccc2c(c1)Cc1cc(NC(=O)CC)ccc1-2	none
COc1ccc(N(CC(=O)N2CCN(c3ccc(Cl)cc3)CC2)S(=O)(=O)c2c(C)n[nH]c2C)cc1	mIDH1 inhibitor inconclusive | IDH1 autofl inactive | WT IDH1 inh inactive | mIDH1 confirm 12.6µM
Cc1cccc(N(C(=O)c2snc(C(N)=O)c2N)C(C(=O)NC2CCCC2)c2ccco2)c1 (configuration not stated)	mIDH1 inhibitor inconclusive | IDH1 autofl inactive | WT IDH1 inh inactive | mIDH1 confirm 35.5µM
O=C1CC(c2cccc(O)c2)c2cc3c(cc2N1)OCO3 (configuration not stated)	none (no result: IL2 activator, Giardia killer)
